# According to ChEMBL document CHEMBL3988442, “University of Dundee, Small-Polar-MMV Screening Library” (2021):
# Screen size: about 53,000 compounds; about 900 (1.7%) showed an effect of 50% or more. Only a selection was taken, and strong results are over-represented in it overall.
# Tested on: Mycobacterium tuberculosis
# Assay: Cornell - Phenotypic assay to identify agents that inhibit growth of Mycobacterium tuberculosis
# Type: functional
# Parameters: scale not given: direction of the effect not stated beside the values
# Conditions: 10 mM as filed; unlikely as a test dose
row,SMILES,Percent Effect
1,Cc1nnc(-c2cccc(C#N)c2)n1C1CCN(C(C)C)C1=O (stereo not given),5.61%
2,Cc1nc(C)n(CC2CCCN(CCC(=O)Nc3cc(C)on3)C2)n1 (stereo not given),-4.464%
3,CCc1ccc(-n2c(=O)[nH]c3nc(N4CCSCC4)ncc3c2=O)cc1,-3.279%
4,CCCn1nnnc1CN(c1ccc(C)cc1)C(C)C,13.52%
5,Cn1cccc1CN(C(=O)Cc1cccs1)C1CC1,91.3%
6,CN1CCN(Cc2cn3c(n2)CN(Cc2ccncc2)CC3)CC1,-19.75%
7,COCc1nnc(C(=O)N2CCCC(O)C2)o1 (stereo not given),-16.94%
8,CC(C)(C)n1cc(NC(=O)C2CN(Cc3ccccc3)CCO2)cn1 (stereo not given),19.34%
9,COc1ccc(CN2CCC(CO)(Cc3ccc(Cl)cc3)CC2)c(O)c1,23.78%
10,O=C(c1cnco1)N1CCC(Cc2cnc3ccccc3c2)CC1,64.83%
11,CC(O)CCN(C)C(=O)Nc1cc(F)cc(Br)c1 (stereo not given),23%
12,Cl.Cl.O=C1NC2(CCNCC2)CC1c1ccncc1 (stereo not given),-12.16%
13,CC(C)(C)n1nnnc1CN(Cc1ccccc1)Cc1ccccc1Cl,7.141%
14,CCOc1ccc(NC(=O)NCCCN(C)S(C)(=O)=O)cc1C,30.17%
15,CC(OCC1CC1)C(=O)Nc1nccn1Cc1ccccc1 (stereo not given),51.13%
16,CN(CCS(=O)(=O)c1cc(Cl)ccc1Cl)CC(N)=O,108.8%
17,CC(C)C(=O)Nc1cccc(OCC(=O)NCc2ccccc2F)c1,6.908%
18,O=C(NCCn1cnnc1C1CC1)c1c(O)cc(F)cc1F,-13.58%
19,CC1c2cccn2CCN1C(=O)CCc1nc(C2CC2)no1 (stereo not given),7.661%
20,Cn1nc(CNS(=O)(=O)Cc2ccccc2F)c2c1CCCC2,24.49%
21,Cn1cc(CN(Cc2ccccc2)CC(O)c2cccs2)cn1 (stereo not given),103.2%
22,COCCC(=O)NCc1ccc(-c2ncncc2C(=O)N(C)C)cc1,32.24%
23,CC(C)(C)c1cc(NC(=O)NCCc2nnc3n2CCC3)c(C#N)s1,18.93%
24,CCOc1ncccc1CNCc1c(C(C)C)nn(C)c1N(C)C,-29.31%
25,CCOc1ccc(Br)cc1-c1cc(N)[nH]n1.Cl,-17.72%
26,NC(=O)C1CCCN1Cc1cccc(NC(=O)c2ccc(Cl)cc2F)c1 (stereo not given),-4.35%
27,Cc1cc(-n2cnnn2)n2ncnc2n1,-30.4%
28,CNC(=O)CC1CCN(C(=O)NCc2cn3c(C)cccc3n2)CC1,20.05%
29,Cn1cc(CNC2CCCOc3c2ccc2ccccc32)cn1 (stereo not given),52.41%
30,CCCn1c(C)c(CC(=O)NCC(C)O)c2c1CC(C)(C)CC2=O (stereo not given),21.56%
